Test [1] in a line: Quantitative High-Throughput drug screen in 47 multiple myeloma cell lines against the NCATS MIPE library collection: KMS12BM_JCRB cell viability assay (AID 1918971). Further: nearly all actives have a fitted effect of over 35% in size. A digest of the protocol: (§1)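 Luminescent ATP measurement with CellTiter-Glo gives viability, scaled between DMSO-only wells (100%) and media-only wells (0%). Cells, 500 per well, faced library compounds for 48 hours at 37C.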

Test [2] is described as follows: Quantitative High-Throughput drug screen in 47 multiple myeloma cell lines against the NCATS MIPE library collection: KMS12PE_JCRB cell viability assay (AID 1918972). Further: nearly all actives have a fitted effect of over 30% in size. The essentials:
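qHTS of the MIPE 4.0 collection: 500 myeloma cells/well, 48 h drug exposure at 37C in 5% CO2, then CellTiter-Glo for 5 min at room temperature before luminescence reading.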

A short description of test [3]: Quantitative High-Throughput drug screen in 47 multiple myeloma cell lines against the NCATS MIPE library collection: KMS20_JCRB cell viability assay (AID 1918973). Further: nearly all actives have a fitted effect of over 45% in size. A digest of the protocol:
(§2)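 Viability readout: CellTiter-Glo luminescence following 5 min room-temperature incubation with reagent. Prior exposure: 48 h, 37C, humidified 5% CO2, 500 cells per well.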

A short description of test [4]: Quantitative High-Throughput drug screen in 47 multiple myeloma cell lines against the NCATS MIPE library collection: KMS21BM_JCRB cell viability assay (AID 1918974). Particulars: ATP luminescence, 48 h; viability: at 45.8 µM (top of the series) unless noted. A digest of the protocol:
as §2

A short description of test [5]: Quantitative High-Throughput drug screen in 47 multiple myeloma cell lines against the NCATS MIPE library collection: KMS26_JCRB cell viability assay (AID 1918975). Further: nearly all actives have a fitted effect of over 45% in size. A digest of the protocol: as §1
Test [6] is described as follows: Quantitative High-Throughput drug screen in 47 multiple myeloma cell lines against the NCATS MIPE library collection: OCIMY1_PLB cell viability assay (AID 1918979). Further: nearly all actives have a fitted effect of over 35% in size. The essentials: (§3)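 Viability after 48 h drug exposure was measured as ATP-dependent luminescence. Cells, 500 per well, sat at 37 °C under 5% CO2; DMSO wells set 100%, media-only wells 0%.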
A short description of test [7]: Quantitative High-Throughput drug screen in 47 multiple myeloma cell lines against the NCATS MIPE library collection: MM1S_ATCC cell viability assay (AID 1918980). Further: nearly all actives have a fitted effect of over 45% in size. The essentials: as §3
Test [8] in a line: Quantitative High-Throughput drug screen in 47 multiple myeloma cell lines against the NCATS MIPE library collection: MM1R_ATCC cell viability assay (AID 1918981). Further: nearly all actives have a fitted effect of over 35% in size. The essentials: as §3
A short description of test [9]: Quantitative High-Throughput drug screen in 47 multiple myeloma cell lines against the NCATS MIPE library collection: KMS34_JCRB cell viability assay (AID 1918985). Further: nearly all actives have a fitted effect of over 40% in size. A digest of the protocol:
as §3

Test [10] can be described thus: Quantitative High-Throughput drug screen in 47 multiple myeloma cell lines against the NCATS MIPE library collection: OPM1_PLB cell viability assay (AID 1918989). Further: nearly all actives have a fitted effect of over 40% in size. A digest of the protocol: as §3
Test [11] is described as follows: Quantitative High-Throughput drug screen in 47 multiple myeloma cell lines against the NCATS MIPE library collection: SKMM1_PLB cell viability assay (AID 1919863). Further: nearly all actives have a fitted effect of over 35% in size. Particulars: SKMM1 myeloma viability, CellTiter-Glo ATP, 48 h; viability: active compounds read low. A digest of the protocol:
as §3

Test [12] in a line: Quantitative High-Throughput drug screen in 47 multiple myeloma cell lines against the NCATS MIPE library collection: LP1_DSMZ cell viability assay (AID 1918982). Further: nearly all actives have a fitted effect of over 35% in size. The essentials: as §3
Test [13] in a line: Quantitative High-Throughput drug screen in 47 multiple myeloma cell lines against the NCATS MIPE library collection: KMS28PE_JCRB cell viability assay (AID 1918983). Further: nearly all actives have a fitted effect of over 35% in size. A digest of the protocol: as §3
A short description of test [14]: Quantitative High-Throughput drug screen in 47 multiple myeloma cell lines against the NCATS MIPE library collection: MOLP8_DSMZ cell viability assay (AID 1918977). Further: nearly all actives have a fitted effect of over 45% in size. A digest of the protocol:
as §3

Test [15] is described as follows: Quantitative High-Throughput drug screen in 47 multiple myeloma cell lines against the NCATS MIPE library collection: NCIH929_DSMZ cell viability assay (AID 1918978). Further: nearly all actives have a fitted effect of over 35% in size. The essentials:
as §3

Test [16] is described as follows: Quantitative High-Throughput drug screen in 47 multiple myeloma cell lines against the NCATS MIPE library collection: OCIMY7_PLB cell viability assay (AID 1918987). Further: nearly all actives have a fitted effect of over 65% in size. Particulars: OCI-MY7 myeloma viability, CellTiter-Glo ATP, 48 h; viability (% of DMSO): at 45.8 µM (top of the series). The essentials: as §3
A short description of test [17]: Quantitative High-Throughput drug screen in 47 multiple myeloma cell lines against the NCATS MIPE library collection: OCIMY5_PLB cell viability assay (AID 1918988). Further: nearly all actives have a fitted effect of over 65% in size. The essentials:
as §3

Test [18] can be described thus: Quantitative High-Throughput drug screen in 47 multiple myeloma cell lines against the NCATS MIPE library collection: U266_ATCC cell viability assay (AID 1919864). Further: nearly all actives have a fitted effect of over 35% in size. A digest of the protocol: as §3
The nature of test [19]: Quantitative High-Throughput drug screen in 47 multiple myeloma cell lines against the NCATS MIPE library collection: MMM1_PLB cell viability assay (AID 1918976). Further: nearly all actives have a fitted effect of over 35% in size. A digest of the protocol: as §3
Test [20] in a line: Quantitative High-Throughput drug screen in 47 multiple myeloma cell lines against the NCATS MIPE library collection: L363_DSMZ cell viability assay (AID 1918984). Further: nearly all actives have a fitted effect of over 40% in size. A digest of the protocol:
as §3

Inconclusive results are not listed. A number with no mark means an inactive call. Activity calls are given as the source filed them. The call rests on the fitted dose curve; in most records, active means well fitted curve in the direction sought with a large enough effect; inconclusive means small, poorly fitted or top-dose-only effect, or another doubt; inactive means no such curve, though single readings can be large; an effect the other way counts as inactive or inconclusive.

For twelve compounds, Potency and viability results are on record in PubChem BioAssay (NCATS).
Potency means the concentration at half of the fitted maximal effect.

With `CCn1c(C(=O)N(C2CC2)C2CC2)cc2c3c(ncn3C)c(Nc3cc(C)n(C)n3)nc21`, the Potency result in [1], in test [4], in test [5], in [6], in [7] and in test [8] was “inactive” each time. The Potency entry in test [9] is “inactive”. Further, the figures for the Potency in [2], in [3] and in [10] were 11.8 µM (active), 16.6 µM (active) and 20.9 µM (active), respectively. Further, the viability in test [11] is 128%.
On to `CN(C)CCC=C1c2ccccc2COc2ccc(CC(=O)O)cc21`, for which the Potency entry in test [1], in [2], in test [3], in [8], in test [12] and in test [13] was “inactive” in each case. In addition, the Potency entry in [9] and in test [10] was “inactive” in each case. Also, in test [11], the viability was 114%.
Consider `CC(C)(C)NC(=O)Nc1cccc(Nc2ncc(F)c(NC(C)(C)CO)n2)c1`, for which the Potency entry in [1], in test [3], in test [14], in test [15], in test [6] and in test [13] was “inactive” throughout. Besides, the Potency result in test [18] was “inactive”. The Potency in test [2] was 3.32 µM (active); in test [16] it was 2.35 µM (active); in test [17], 3.72 µM (active); in [10], 13.2 µM (active).
With `CO[C@H]1C(=O)[C@]2(C)[C@@H](OC)C[C@H]3OC[C@@]3(OC(C)=O)[C@H]2[C@H](OC(=O)c2ccccc2)[C@]2(O)C[C@H](OC(=O)[C@H](O)[C@@H](NC(=O)OC(C)(C)C)c3ccccc3)C(C)=C1C2(C)C`, the Potency result in [1], in test [2], in [3], in test [15], in test [8] and in test [9] was “inactive” throughout. The Potency result in [17] and in [10] was “inactive” in each case. Moreover, the viability in test [11] is 65.2%.
In the case of `c1ccc2c(Cc3c[nH]c4ccccc34)c[nH]c2c1`, the Potency is 20.9 µM (active) in test [1]; 5.9 µM (active) in test [2]; 2.96 µM (active) in test [3]; 4.69 µM (active) in test [5]; 16.6 µM (active) in test [19]; 18.7 µM (active) in test [14]. Also, the Potency is 1.05 µM (active) in test [15]; 1.32 µM (active) in test [7]; 2.35 µM (active) in [8]; 26.4 µM (active) in [13]; 1.05 µM (active) in test [16]; 0.743 µM (active) in [17]. Further, the Potency was 7.43 µM (active) in [10], 18.7 µM (active) in test [11] and 2.96 µM (active) in test [18].
Take `COc1ccc(-c2oc3c(CC=C(C)C)c(OC4O[C@H](CO)[C@@H](O)[C@H](O)[C@@H]4O)cc(O)c3c(=O)c2OC2O[C@@H](C)[C@H](O)[C@@H](O)[C@@H]2O)cc1` (stereo not given in full): the Potency in [1] was 18.7 µM (active); in [2], 8.33 µM (active); in test [4] it was 9.35 µM (active); in test [5], 23.5 µM (active); in test [19], 23.5 µM (active); in test [6] it was 23.5 µM (active). Besides, the Potency is 20.9 µM (active) in test [7]; 20.9 µM (active) in test [8]; 20.9 µM (active) in [12]; 13.2 µM (active) in [20]; 23.5 µM (active) in [9]; 20.9 µM (active) in [17]. For the same compound, the Potency is 26.4 µM (active) in [10] and 20.9 µM (active) in test [11].
As to `CC(=O)N(C)C1(c2ccccc2)CCN(CCC[C@]2(c3ccc(Cl)c(Cl)c3)CCCN(C(=O)c3ccccc3)C2)CC1`, the Potency was 20.9 µM (active) in [1]; 7.43 µM (active) in [2]; 4.69 µM (active) in [3]; 20.9 µM (active) in [5]; 20.9 µM (active) in test [19]; 23.5 µM (active) in test [14]. In addition, the Potency was 11.8 µM (active) in test [15]; 26.4 µM (active) in test [6]; 20.9 µM (active) in [7]; 23.5 µM (active) in test [8]; 26.4 µM (active) in [12]; 20.9 µM (active) in test [13]. Also, the Potency in test [20] was 5.9 µM (active); in test [16], 14.8 µM (active); in test [17], 18.7 µM (active); in [10], 18.7 µM (active); in test [18] it was 23.5 µM (active).
As for `O=C(O)c1ccc(-c2cc3cccnc3c(-c3ccc4nonc4c3)n2)cc1`, the Potency in test [1] is 20.9 µM (active); in test [2] it was 20.9 µM (active); in [3] it was 11.8 µM (active); in [19], 26.4 µM (active); in test [15] it was 26.4 µM (active); in test [7], 23.5 µM (active). Besides, the Potency in [9] is 14.8 µM (active); in [10], 20.9 µM (active); in test [11], 20.9 µM (active).
Consider `COc1ccc(-c2nc(N3CCOCC3)c3sc(CN(C)c4ncc(C(=O)NO)cn4)cc3n2)cn1`, for which the Potency entry in [1], in [3], in test [14], in [7], in test [8] and in test [10] was “inactive” in each case. Further, the Potency in test [2] is 0.001 µM (active); in test [5], 0.0264 µM (active); in [6] it was 0.0059 µM (active); in test [20], 0.001 µM (active).
In the case of `O=C1c2ccccc2-[n+]2ccc3c([nH]c4ccccc43)c21`, the Potency in test [1] was 2.09 µM (active); in test [2], 5.26 µM (active); in test [3], 1.05 µM (active); in test [5], 2.35 µM (active); in test [19] it was 1.32 µM (active); in test [14], 1.48 µM (active). The Potency was 3.32 µM (active) in test [15]; 3.72 µM (active) in [6]; 2.64 µM (active) in [7]; 2.09 µM (active) in test [8]; 2.35 µM (active) in test [12]; 2.35 µM (active) in test [13]. For the same compound, the Potency was 3.72 µM (active) in test [20]; 0.833 µM (active) in [9]; 0.264 µM (active) in test [16]; 1.05 µM (active) in test [17]; 0.935 µM (active) in test [10]; 2.96 µM (active) in test [11]. In addition, in test [18], the Potency was 2.35 µM (active).
For the compound `CCC(=O)NC[C@H](Cc1ccc(OCCc2nc(-c3ccccc3)oc2C)cc1)NC(C)=CC(=O)c1ccc(C(F)(F)F)cc1`, the Potency in test [1] is 26.4 µM (active); in test [2], 7.43 µM (active); in test [5], 20.9 µM (active); in test [19] it was 20.9 µM (active); in test [7] it was 1.87 µM (active); in [12], 18.7 µM (active). For the same compound, the Potency in test [13] is 23.5 µM (active); in [9] it was 23.5 µM (active); in [17], 18.7 µM (active); in test [11], 18.7 µM (active). Besides, the Potency result in test [3], in [15], in test [10] and in [18] was “inactive” throughout.
In the case of `O=C(Nc1ccccc1-c1cn2c(CN3CCNCC3)csc2n1)c1cnc2ccccc2n1`, the Potency in test [1] is 10.5 µM (active); in [3], 2.96 µM (active); in [5], 9.35 µM (active); in test [19] it was 10.5 µM (active); in [14], 9.35 µM (active); in [15], 7.43 µM (active). For the same compound, the Potency is 16.6 µM (active) in test [6]; 23.5 µM (active) in test [7]; 20.9 µM (active) in test [8]; 23.5 µM (active) in [12]; 23.5 µM (active) in test [13]; 9.35 µM (active) in [16]. The Potency is 8.33 µM (active) in [17], 8.33 µM (active) in test [10], 4.69 µM (active) in test [11] and 11.8 µM (active) in test [18]. In addition, in test [2], the Potency result was “inactive”.
